For 31 compounds, Potency and outcome results are on record in PubChem BioAssay (NCATS).

The nature of test [1]: NS1 protein of Zika virus - qHTS assay to identify small molecule inhibitors in human HEK 293 cells (AID 1347053). Also: series mostly up to about 46 µM; nearly all actives have a fitted effect of over 55% in size. In a few lines:
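Inhibition of NS1 expression was scored in HEK 293 cells given compound 1 h ahead of MR766 virus (MOI = 0.5). Following 24 h at 37 C, two anti-NS1 antibodies generated a TR-FRET signal, scaled between uninfected and infected controls.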
(In qHTS, concentration-response curves come from the screen itself.)

The target of test [2] is T1, Tyrosine-protein phosphatase non-receptor type substrate 1 (Homo sapiens) + Leukocyte surface antigen CD47 (Homo sapiens) (UniProt P78324+Q08722). In words: CD47-SIRPalpha protein protein interaction - LANCE assay qHTS validation (AID 1347057; active = well fitted curve in the direction sought with a large enough effect in the signal ratio, with a control signal flat, not every such curve was filed as active; the % refers to the signal ratio; also: series mostly up to about 38 µM). In a few lines:
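First, His-tagged CD47 and Eu-labelled anti-His antibody met the compound for 30 min; next, site-specifically biotinylated SIRPalpha was added for 30 min; finally streptavidin-APC was added before reading the TR-FRET ratio.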
On the technique in general: In TR-FRET formats the signal depends on donor and acceptor labels being close together.

The target of test [3] is T1, Tyrosine-protein phosphatase non-receptor type substrate 1 (Homo sapiens) + Leukocyte surface antigen CD47 (Homo sapiens). In words: CD47-SIRPalpha protein protein interaction - Alpha assay qHTS validation (AID 1347059).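 Also: bead proximity luminescence from CD47 binding SIRPalpha after compound preincubation with SIRPalpha.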 In a few lines: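 Soluble extracellular domains: Avi-tag biotinylated SIRPalpha (25 nM) preincubated 30 min RT with compound, then 6His-CD47 (12.5 nM) 30 min; Ni-NTA acceptor and streptavidin donor beads (10 ug/mL) 30 min, AlphaScreen read. PBS pH 7.4, 0.05% IGEPAL.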

In test [4] the target is Parathyroid hormone/parathyroid hormone-related peptide receptor (Homo sapiens) (UniProt Q03431). Kind of test: qHTS for PTHR1 Agonists: Optimization Screen against the NCGC LOPAC library (AID 1347079).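 Also: GloSensor cAMP luminescence in HEK-293 GP2 cells expressing human PTHR1 with IBMX.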 Also: potency is read from the fitted curve at half-maximal effect. The method, boiled down:
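Agonist readout: GloSensor cAMP luminescence, read after 15 min at room temperature. HEK-293-derived GP2 line carries PTHR1; compounds tested as a titration for 1 hr at 37C in presence of IBMX. M-PTH (1-15) served as control.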

Test [5] has as its target N-terminal Xaa-Pro-Lys N-methyltransferase 1 (Homo sapiens) (UniProt Q9BV86). In words: qHTS Assay for Inhibitors of N-terminal methyltransferase 1 (NTMT1): LOPAC validation of the NTMT1 SAHH-coupled ThioGlo3 Assay (AID 1347143). Also: nearly all actives have a fitted effect of over 70% in size. Also: potency is read from the fitted curve at half-maximal effect. The method, boiled down: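 Fluorescence read-out (excitation 340nm, emission 450nm) of SAH-derived thiol, measured via SAHH coupling and ThioGlo3, taken immediately and after a 30 min room-temperature reaction, then normalized to the background read. Enzyme: NTMT1 at 125nM; cofactor SAM 100uM in the added reagent.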

Test [6] deals with Zika virus NS2B-NS3 protease (unlinked). Kind of test: Optimization of GU AMC qHTS for Zika virus inhibitors: Unlinked NS2B-NS3 protease assay (AID 1347151). Also: nearly all actives have a fitted effect of over 80% in size. Also: potency is read from the fitted curve at half-maximal effect. The method, boiled down:
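Noncovalent complex of NS2B hydrophilic domain and NS3 protease domain, 25 nM final, in 10 mM Tris-HCl pH 8.0, 0.01% Tween 20. AMC fluorescence change over 15 min at room temperature was fitted to a 4-parameter Hill equation.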

In test [7] the target is T1, Tyrosine-protein phosphatase non-receptor type substrate 1 (Homo sapiens) + Leukocyte surface antigen CD47 (Homo sapiens). Kind of test: CD47-SIRPalpha protein protein interaction - HTRF assay qHTS validation (AID 1347058; active = well fitted curve in the direction sought with a large enough effect in the signal ratio, not every such curve was filed as active; the % refers to the signal ratio; also: series mostly up to about 38 µM). In a few lines:
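TR-FRET read (Ch1/Ch2 ratio) of soluble extracellular CD47 and Avi-biotinylated SIRPalpha domains in PBS pH 7.4 with 0.05% IGEPAL; 7-point compound titration. Sequential 30 min room-temperature steps; non-biotinylated SIRPalpha as control inhibitor.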

The target in test [8] is Furin (Homo sapiens) (UniProt P09958). In words: Furin counterscreen qHTS for Zika virus inhibitors (AID 1347149).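 Also: purified recombinant full-length human furin enzyme at 5 nM; fluorescence gain from furin cutting a BOC-RVRR-AMC peptide substrate over 15 min; top concentration of the series differs between compounds; nearly all actives have a fitted effect of over 70% in size.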 In a few lines:
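Fluorogenic cleavage of BOC-RVRR-AMC (2 microM final, Km ~15 µM) was monitored (ex 340, em 450 nm) at 37C after 15 min RT preincubation of 5 nM furin with compounds in HEPES pH 7.0 buffer with CaCl2 and Triton X-100. Percent inhibition was fitted to a 4-parameter Hill curve.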
On the technique in general: The purpose of a counterscreen is to sort out artefacts and off-target activity.

Records with an inconclusive call do not appear. The source made the active and inactive calls. Unless noted, calls follow the shape of the dose curve; as a rule, active = well fitted curve in the direction sought with a large enough effect; inconclusive = small, poorly fitted or top-dose-only effect, or another doubt; inactive = no such curve, though single readings can be large; an effect the other way counts as inactive or inconclusive.

Sequence of N-terminal Xaa-Pro-Lys N-methyltransferase 1 (Homo sapiens) (Q9BV86 whole entry, looked up): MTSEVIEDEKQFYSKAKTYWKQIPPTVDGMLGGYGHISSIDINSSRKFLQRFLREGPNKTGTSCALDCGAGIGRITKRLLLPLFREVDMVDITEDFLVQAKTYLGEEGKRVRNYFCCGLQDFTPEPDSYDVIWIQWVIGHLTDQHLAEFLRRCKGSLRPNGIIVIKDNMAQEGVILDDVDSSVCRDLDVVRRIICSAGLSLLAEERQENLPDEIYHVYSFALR
Sequence of Parathyroid hormone/parathyroid hormone-related peptide receptor (Homo sapiens) (Q03431 whole entry, looked up): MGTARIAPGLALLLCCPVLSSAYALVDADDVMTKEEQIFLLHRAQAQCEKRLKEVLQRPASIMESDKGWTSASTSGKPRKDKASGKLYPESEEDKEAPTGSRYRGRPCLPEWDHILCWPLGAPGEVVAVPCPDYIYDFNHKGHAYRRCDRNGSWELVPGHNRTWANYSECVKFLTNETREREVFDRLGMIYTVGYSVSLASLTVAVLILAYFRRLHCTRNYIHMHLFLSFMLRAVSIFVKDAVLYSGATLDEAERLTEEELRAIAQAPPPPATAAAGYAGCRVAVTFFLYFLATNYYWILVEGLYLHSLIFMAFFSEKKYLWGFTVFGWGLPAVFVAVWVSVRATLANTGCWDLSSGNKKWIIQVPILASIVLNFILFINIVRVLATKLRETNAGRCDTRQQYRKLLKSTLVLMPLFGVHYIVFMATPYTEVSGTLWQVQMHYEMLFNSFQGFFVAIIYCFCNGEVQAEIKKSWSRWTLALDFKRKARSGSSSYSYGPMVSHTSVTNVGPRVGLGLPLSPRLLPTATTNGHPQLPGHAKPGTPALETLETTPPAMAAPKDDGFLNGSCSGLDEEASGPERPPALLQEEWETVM
T1 sequence (P78324 whole entry, looked up): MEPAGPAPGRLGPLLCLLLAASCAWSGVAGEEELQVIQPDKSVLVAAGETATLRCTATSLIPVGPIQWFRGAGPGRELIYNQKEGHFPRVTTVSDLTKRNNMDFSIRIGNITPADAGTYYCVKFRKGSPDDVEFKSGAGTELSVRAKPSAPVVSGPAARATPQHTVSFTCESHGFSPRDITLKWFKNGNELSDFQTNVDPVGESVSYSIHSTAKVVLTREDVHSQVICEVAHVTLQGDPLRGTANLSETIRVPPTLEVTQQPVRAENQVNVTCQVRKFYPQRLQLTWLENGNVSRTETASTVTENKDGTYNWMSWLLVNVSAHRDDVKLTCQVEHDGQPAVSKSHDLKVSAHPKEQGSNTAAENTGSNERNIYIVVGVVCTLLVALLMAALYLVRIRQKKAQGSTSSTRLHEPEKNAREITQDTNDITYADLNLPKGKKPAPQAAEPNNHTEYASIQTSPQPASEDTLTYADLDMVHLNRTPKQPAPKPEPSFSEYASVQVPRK
T1 sequence (Q08722 whole entry, looked up): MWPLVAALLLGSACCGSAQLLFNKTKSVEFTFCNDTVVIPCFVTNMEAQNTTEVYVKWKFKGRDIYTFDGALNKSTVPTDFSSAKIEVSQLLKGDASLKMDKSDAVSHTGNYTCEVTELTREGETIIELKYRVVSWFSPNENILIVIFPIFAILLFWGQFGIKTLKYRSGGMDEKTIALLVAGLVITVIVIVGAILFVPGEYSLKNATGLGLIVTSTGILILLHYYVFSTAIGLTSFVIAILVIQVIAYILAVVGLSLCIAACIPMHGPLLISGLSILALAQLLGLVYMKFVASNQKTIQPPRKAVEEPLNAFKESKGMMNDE
Sequence of Furin (Homo sapiens) (P09958 whole entry, looked up): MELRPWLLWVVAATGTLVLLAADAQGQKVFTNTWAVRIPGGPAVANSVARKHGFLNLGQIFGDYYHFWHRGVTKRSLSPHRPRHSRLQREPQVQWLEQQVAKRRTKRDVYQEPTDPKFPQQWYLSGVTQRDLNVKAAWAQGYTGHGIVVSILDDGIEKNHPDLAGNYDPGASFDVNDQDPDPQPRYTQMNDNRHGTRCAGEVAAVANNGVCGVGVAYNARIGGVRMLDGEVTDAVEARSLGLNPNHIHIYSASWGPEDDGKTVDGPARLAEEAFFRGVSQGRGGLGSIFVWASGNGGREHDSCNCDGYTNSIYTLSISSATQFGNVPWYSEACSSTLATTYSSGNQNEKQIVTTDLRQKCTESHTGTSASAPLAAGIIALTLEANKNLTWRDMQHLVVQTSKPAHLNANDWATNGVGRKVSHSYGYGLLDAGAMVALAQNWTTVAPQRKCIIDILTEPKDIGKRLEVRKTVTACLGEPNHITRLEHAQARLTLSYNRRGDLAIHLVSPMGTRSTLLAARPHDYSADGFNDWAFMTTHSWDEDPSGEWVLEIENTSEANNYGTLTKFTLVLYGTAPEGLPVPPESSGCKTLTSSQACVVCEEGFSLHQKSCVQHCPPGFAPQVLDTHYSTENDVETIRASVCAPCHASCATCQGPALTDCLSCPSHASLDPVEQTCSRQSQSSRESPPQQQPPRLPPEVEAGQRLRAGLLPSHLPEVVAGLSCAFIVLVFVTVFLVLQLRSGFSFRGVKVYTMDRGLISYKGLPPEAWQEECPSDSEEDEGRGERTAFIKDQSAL

On to `CC1C(=O)N(C)C(=O)c2nc[nH]c21` (stereo not given), for which the Potency result in test [1], in test [2], in test [3], in test [4], in test [5] and in test [6] was “inactive” in each case.
Take `Cc1ccc([N+](=O)[O-])cc1S(=O)(=O)N(C)C`: the Potency result in test [1], in test [2], in test [3], in test [4], in test [5] and in test [6] was “inactive” throughout.
For `NC/C=C\C(=O)O`, the Potency entry in test [1], in test [2], in test [3], in test [4], in test [5] and in test [6] was “inactive” each time.
As for `NC(=O)CC[C@H](N)C(=O)O`, the Potency result in test [1], in test [2], in test [3], in test [4], in test [5] and in test [6] was “inactive” throughout.
Consider `c1ccc2nc(C3=NCCN3)ccc2c1`, for which the Potency result in test [1], in test [2] and in test [5] was “inactive” each time. Besides, the Potency in test [4] was 26.7 µM (active).
Regarding `Cc1ccc2c(c1)C(N1CCN(C)CC1)=Nc1cccnc1N2`, the Potency result in test [1], in test [2], in test [3], in test [4], in test [5] and in test [6] was “inactive” each time.
Regarding `CC1CCN(CC[C@H]2CCCN2S(=O)(=O)c2cccc(O)c2)CC1`, the Potency result in test [1], in test [2], in test [3], in test [4], in test [5] and in test [6] was “inactive” each time.
On to `Nc1ccc(N2C(=O)c3ccccc3C2=O)c(Cl)c1`, for which the Potency entry in test [1], in test [2], in test [3], in test [4], in test [5] and in test [6] was “inactive” each time.
In the case of `O=c1ccn([C@@H]2O[C@H](COP(=O)(O)OP(=O)(O)O)[C@@H](O)[C@H]2O)c(=O)[nH]1`, the Potency entry in test [1], in test [2], in test [3], in test [4], in test [5] and in test [6] was “inactive” each time.
Take `Cn1c(=O)c2[nH]c(C3CCCC3)nc2n(C)c1=O`: the Potency result in test [1], in test [2], in test [3], in test [4], in test [5] and in test [6] was “inactive” each time.
Turning to `OCC1NCC(O)C(O)C1O` (stereo not given), the Potency result in test [1], in test [2], in test [3], in test [4], in test [5] and in test [6] was “inactive” in each case.
Turning to `CNCCc1cnc(CCC(c2ccccc2)c2ccccc2)[nH]1`, the Potency result in test [1], in test [2], in test [3], in test [4] and in test [6] was “inactive” in each case.
For the compound `O=C1OC(=O)C2C3CCC(O3)C12` (stereo not given), the Potency entry in test [1], in test [2], in test [3], in test [4], in test [5] and in test [6] was “inactive” in each case.
With `O=[N+]([O-])c1cccc2cn[nH]c12`, the Potency result in test [1], in test [2], in test [3], in test [4], in test [5] and in test [6] was “inactive” throughout.
As for `CNc1ncnc2c1ncn2[C@H]1C[C@H](OP(=O)(O)O)[C@@H](COP(=O)(O)O)O1`, the Potency result in test [1], in test [2], in test [3], in test [4], in test [5] and in test [6] was “inactive” each time.
In the case of `C=CC1(C)CC(=O)C2(O)C(C)(O1)C(OC(C)=O)C(O)C1C(C)(C)CCC(O)C12C` (stereo not given), the Potency result in test [1], in test [2], in test [3], in test [5] and in test [6] was “inactive” throughout. Further, in test [4], the Potency is 21.2 µM (active).
Consider `CC[C@H](NC(=O)c1c(C)c(-c2ccccc2)nc2ccccc12)c1ccccc1`, for which the Potency result in test [1], in test [2], in test [3], in test [4], in test [5] and in test [6] was “inactive” throughout.
Regarding `N[C@@H](Cc1ccc(O)c(I)c1)C(=O)O`, the Potency entry in test [1], in test [2], in test [3], in test [4], in test [5] and in test [6] was “inactive” in each case.
Consider `O=C(O)c1ccccc1Nc1ccccc1`, for which the Potency result in test [1], in test [2], in test [3], in test [4] and in test [6] was “inactive” throughout.
As to `O=C1C2C=CC=CC2=NC(=S)N1CCN1CCC(=C(c2ccc(F)cc2)c2ccc(F)cc2)CC1` (stereo not given), the Potency entry in test [1], in test [2], in test [4] and in test [5] was “inactive” throughout.
Consider `Nc1ccc(CCNc2ncnc3c2ncn3C2OC(CO)C(O)C2O)cc1` (stereo not given), for which the Potency result in test [1], in test [3], in test [4] and in test [6] was “inactive” each time. The outcome in test [7] was inactive.
As to `CC(C)(CO)Cc1cc(C(C)(C)C)c(O)c(C(C)(C)C)c1`, the Potency result in test [1], in test [3], in test [4] and in test [5] was “inactive” in each case.
For the compound `c1ccc2c(c1)CCC[C@H]2Nc1nc2ccccc2[nH]1`, the Potency entry in test [1], in test [3], in test [4], in test [5] and in test [6] was “inactive” in each case. Besides, in test [7], the outcome was inactive.
As to `O=c1onc2n1-c1cc(Br)ccc1OC2`, the Potency entry in test [1], in test [2], in test [4], in test [5] and in test [6] was “inactive” throughout.
On to `O=c1[nH]c(=S)[nH]c(-c2ccccc2)c1Cc1c(O)ccc2ccccc12`, for which the Potency result in test [1], in test [4] and in test [8] was “inactive” throughout. For the same compound, in test [7], the outcome was inactive. The Potency in test [5] is 79.4 µM (active); in test [6], 7.52 µM (active).
For the compound `Clc1nccc2c1ccc1ccccc12`, the Potency entry in test [1], in test [3] and in test [4] was “inactive” in each case. Further, in test [5], the Potency was 50.1 µM (active).
Take `CCCCCCCCCCCCCCSCC(=O)O`: the Potency result in test [1], in test [3], in test [4] and in test [5] was “inactive” each time. Besides, the result in test [7] was inactive. In addition, the Potency in test [6] is 11.9 µM (active).
On to `CCCCCCN(CCCCCC)C(=O)Cc1c(-c2ccc(F)cc2)[nH]c2ccccc12`, for which the Potency result in test [1], in test [3] and in test [4] was “inactive” each time. Further, the outcome in test [7] was inactive. Besides, the Potency in test [5] is 79.4 µM (active); in test [6] it was 21.2 µM (active).
As to `O=c1[nH]c2cc(Cl)ccc2c(O)c1-c1ccc(Oc2ccccc2)cc1`, the Potency entry in test [1], in test [3], in test [4] and in test [5] was “inactive” in each case. For the same compound, in test [7], the outcome was inactive.
In the case of `O=C(O)/C=C/c1cnc[nH]1`, the Potency result in test [1], in test [4], in test [5] and in test [6] was “inactive” each time. In test [7], the outcome was inactive.
Regarding `CC(C)NC[C@H](O)COc1cccc2ccccc12`, the Potency entry in test [1], in test [3] and in test [4] was “inactive” in each case. The outcome in test [7] was inactive.
